Several values for one entry are separate records, joined by “and”; a condition that tells them apart may be missing. Equal values may be shown once. Records with an inconclusive call do not appear. Entries that show only a call come without a potency. Activity calls are given as the source filed them. Unless noted, calls follow the shape of the dose curve; as a rule, active = well fitted curve in the direction sought with a large enough effect; inconclusive = small, poorly fitted or top-dose-only effect, or another doubt; inactive = no such curve, though single readings can be large; an effect the other way counts as inactive or inconclusive.
Key:
[1] = Cell Viability - BJ (AID 421; calls by dose curve;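 also: potency is read from the fitted curve at half-maximal effect; cells exposed to compound for 40 hours at 37 °C before readout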); conditions: BJ fibroblast viability, qHTS
Method in brief: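 Luminescent ATP signal (CellTiter-Glo, 20 min at room temperature) served as the read-out of viable BJ cells after 40 hours of compound treatment. Responses were scaled between DMSO and 100 uM tamoxifen, and AC50 values were obtained by Hill modeling.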

[2] = Cell Viability - Jurkat (AID 426;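 active = dose-dependent loss of cell ATP signal giving a full or clear fitted curve, ranked by lower potency value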; also: potency is read from the fitted curve at half-maximal effect); conditions: qHTS
Method in brief: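 Seed 5000 Jurkat E6-1 cells/well; add compound; incubate 40 hr at 37 °C; add CellTiter-Glo; wait 20 min at room temperature; read luminescence. Fit concentration-response with Hill equation for AC50.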

[3] = Cell Viability - Hek293 (AID 427;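 active = compounds whose dose-response curve shows a full or clear partial loss of cell viability, called from curve shape rather than a numeric limit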;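 also: potency is read from the fitted curve at half-maximal effect; cells exposed to compound for 40 hours at 37 °C before reading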); conditions: qHTS
Method in brief: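 Luminescent ATP read-out (CellTiter-Glo, 20 min RT) after 40 hr compound exposure at 37 °C in complete medium. Signal normalized to DMSO (basal) and 100 uM tamoxifen (100% inhibition); concentration-response fitted with the standard Hill equation to give AC50.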

[4] = Cell Viability - HepG2 (AID 433; calls by dose curve;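 also: potency is read from the fitted curve at half-maximal effect; potency for ATP loss meaning cytotoxicity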); conditions: qHTS
Method in brief: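 HepG2 cells, 1500 per well, treated 40 hr at 37 °C in complete medium; viability from intracellular ATP by CellTiter-Glo luminescence. Normalized to DMSO and 100 uM tamoxifen; AC50 from Hill fit of qHTS concentration-response.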

[5] = Cell Viability - SK-N-SH (AID 435; calls by dose curve;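 also: potency is read from the fitted curve at half-maximal effect; compound exposure lasted 40 h at 37 °C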); conditions: SK-N-SH neuroblastoma cell viability qHTS
Method in brief: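 SK-N-SH neuroblastoma cells (1500/well) treated 40 h at 37 °C in complete medium; viability read as cellular ATP by CellTiter-Glo luminescence. Normalized to DMSO and 100 uM tamoxifen; AC50 from Hill fits of qHTS concentration-response.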

[6] = Cell Viability - Renal Proximal Tubule (AID 545); conditions: renal proximal tubule cells viability; series mostly up to 91.7 µM; also: nearly all actives have a fitted effect of over 40% in size
Method in brief: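 Rat renal proximal tubule primary cells, 1000/well, exposed to compounds for 40 hr at 37 °C in complete medium; cellular ATP read by CellTiter-Glo luminescence. AC50 from concentration-response fitted with standard Hill equation.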

[7] = Cellular Toxicity (caspase-3) HUV-EC-C (AID 656); conditions: HUV-EC-C cells, caspase-3 activation (apoptosis), vehicle = 0, 100 µM tamoxifen = 100%; series mostly up to 92.2 µM
Method in brief: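 HUV-EC-C cells (1000/well) in complete medium, compound-treated 16 h at 37 °C; caspase-3/7 activity read by Caspase-Glo 3/7 luminescence. Normalized to DMSO (basal) and 100 uM tamoxifen (100%); AC50 from Hill-equation concentration-response fits.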

[8] = Cellular Toxicity (caspase-3) SHSY5Y (AID 657); conditions: SH-SY5Y caspase-3 activation, DMSO zero, 10 µM staurosporine = 100%; series mostly up to 91.7 µM
Method in brief: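 SH-SY5Y human neuroblastoma cells, 1500/well, exposed to compound for 16 hours at 37 °C in complete medium. Caspase-3/7 activity read by Caspase-Glo luminescence after 1 hr at room temperature, normalized to DMSO and 10 uM staurosporine; AC50 from Hill fit.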

[9] = Cellular Toxicity (caspase-3) MRC-5 (AID 659); conditions: MRC-5 cells, luminescence, normalized: DMSO 0%, 10 µM staurosporine 100%; series mostly up to 91.7 µM
Method in brief: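 MRC-5 human normal lung fibroblasts, 1500 cells/well, treated 16 h at 37 °C in complete medium. Caspase 3/7 measured by Caspase-Glo luminescence after 1 h at room temperature. Normalized to DMSO and 10 uM staurosporine; AC50 from Hill fit.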

[10] = MultiTox-Fluor Cytotoxicity Assay - LYMP1-002 - Live Cells (AID 955); conditions: LYMP1-002 lymphoblastoid live-cell protease fluorescence viability; series mostly up to 46.1 µM
Method in brief: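 Cytotoxicity in the human lymphoblastoid line LYMP1-002 is measured as loss of live-cell protease activity after 16 h treatment in complete culture medium. AC50 is derived from Hill-equation fits of qHTS concentration-response data.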

[11] = Cell Viability - LYMP1-003 - Assay at 24 hr (AID 963); conditions: LYMP1-003 lymphoblastoid cell viability; series mostly up to 92.2 µM
Method in brief: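 Acute toxicity in LYMP1-003 lymphoblastoid cells: 24 hr compound treatment at 37 C, ATP measured with CellTiter-Glo after 30 min at room temperature. AC50 derived by fitting the Hill equation to qHTS titrations.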

[12] = Cell Viability - LYMP2-009 (AID 968); conditions: LYMP2-009 lymphoblastoid cell viability; series mostly up to 92.2 µM; also: nearly all actives have a fitted effect of over 55% in size; also: potency is read from the fitted curve at half-maximal effect
[13] = Cell Viability - LYMP2-017 (AID 972); conditions: LYMP2-017 lymphoblastoid cell viability; series mostly up to 92.2 µM;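 also: cells exposed to compound for 24 hours at 37 °C; nearly all actives have a fitted effect of over 55% in size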; also: potency is read from the fitted curve at half-maximal effect
Method in brief: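 Steps: plate 2500 lymphoblastoid cells per well; incubate 5 hr at 37 C; add compound across a concentration series and incubate 24 hr at 37 C; add CellTiter-Glo and read luminescence after 30 min at room temperature; fit Hill curves for AC50.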

[14] = Cell Viability - LYMP2-025 (AID 976); conditions: LYMP2-025 lymphoblastoid cell viability; series mostly up to 92.2 µM
Method in brief: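 In qHTS format, LYMP2-025 lymphoblastoid cells in complete culture medium received compound for 24 hr; ATP-based CellTiter-Glo signal gave viability, with AC50 derived by Hill equation.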

[15] = Cell Viability - LYMP2-016 (AID 984); conditions: LYMP2-016 lymphoblastoid cell viability, qHTS; series mostly up to 92.2 µM;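 also: cells exposed to compound for 24 hours at 37 °C; nearly all actives have a fitted effect of over 55% in size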; also: potency is read from the fitted curve at half-maximal effect
Method in brief: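 Human lymphoblastoid LYMP2-016 cells, 2500 per well, treated with compounds for 24 h at 37 C. Viability read as intracellular ATP by CellTiter-Glo luminescence after 30 min at room temperature; AC50 from Hill fits of concentration-response.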

[16] = Cell Viability - LYMP2-024 (AID 988); conditions: LYMP2-024 lymphoblastoid cell viability; series mostly up to 92.2 µM; also: nearly all actives have a fitted effect of over 60% in size; also: potency is read from the fitted curve at half-maximal effect
Method in brief: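 Acute toxicity is measured as concentration-dependent loss of intracellular ATP in a human lymphoblastoid line treated 24 hours at 37 C. Luciferase luminescence quantifies ATP; AC50 values come from standard Hill-equation modelling.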

[17] = qHTS Assay for Identification of Small Molecule Inducers of Hypoxia Response (AID 2120; active = well fitted curve in the direction sought with a large enough effect in the signal ratio, with a control signal flat, not every such curve was filed as active; the % refers to the signal ratio); conditions: hypoxia response reporter cells, beta-lactamase ratio readout; series mostly up to 104 µM
Method in brief: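 Induction of beta-lactamase reporter activity was measured in CellSensor HRE-bla ME-180 cells after 17 h compound treatment at 37 degrees C, using CCF4 substrate and the 460nm/530nm emission ratio to derive AC50 values.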

[18] = qHTS assay for small molecule agonists of retinoid X receptor alpha signaling (AID 588544); conditions: HEK293T RXRa-UAS-bla, beta-lactamase reporter, 18 h; 530 nm emission
[19] = biological target: Peroxisome proliferator-activated receptor alpha (Homo sapiens) (UniProt Q07869); assay: qHTS assay for small molecule agonists of the peroxisome proliferator-activated receptor alpha (PPARalpha) signaling pathway (AID 651778); conditions: PathHunter PPARalpha complementation, chemiluminescence, 6 h; stronger effect = higher value
Method in brief: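 Enzyme-fragment complementation assay in which ligand-bound PPARalpha translocates and forms an active enzyme that generates chemiluminescence. Cells were plated overnight, exposed to compound for 6 hr at 37 C, and then given detection reagent for 60 min at room temperature.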

[20] = qHTS assay for small molecule agonists of the antioxidant response element (ARE) signaling pathway measured by Nrf2-dependant transcriptional activity - cell viability counter screen (AID 720653; active = well fitted curve in the direction sought with a large enough effect in the repeat runs; an effect the other way counts as inactive or inconclusive); conditions: ARE-bla HepG2 viability, CellTiter-Glo ATP luminescence, 16 h; stronger effect = lower value
Method in brief: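 ARE-bla HepG2 cells treated with compounds for 16 h at 37C; this counter screen measures viability as intracellular ATP by CellTiter-Glo luminescence after 30 min at room temperature.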

Sequence of Peroxisome proliferator-activated receptor alpha (Homo sapiens) (Q07869 whole entry, looked up, the tested form may be a part): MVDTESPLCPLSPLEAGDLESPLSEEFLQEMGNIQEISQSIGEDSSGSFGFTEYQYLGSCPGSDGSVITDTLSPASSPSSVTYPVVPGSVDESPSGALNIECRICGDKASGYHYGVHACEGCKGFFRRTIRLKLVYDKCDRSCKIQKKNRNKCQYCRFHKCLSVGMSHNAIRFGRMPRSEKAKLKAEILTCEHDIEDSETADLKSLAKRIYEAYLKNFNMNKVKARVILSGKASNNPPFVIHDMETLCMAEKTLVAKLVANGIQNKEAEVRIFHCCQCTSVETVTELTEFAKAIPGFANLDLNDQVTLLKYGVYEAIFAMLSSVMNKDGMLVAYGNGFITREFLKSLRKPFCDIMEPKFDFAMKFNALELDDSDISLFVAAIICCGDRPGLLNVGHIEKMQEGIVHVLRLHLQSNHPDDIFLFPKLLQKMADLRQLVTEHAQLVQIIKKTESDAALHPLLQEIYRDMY

| Compound | Potency [1] | Potency [2] | Potency [3] | Potency [4] | Potency [5] | outcome [6] | outcome [7] | outcome [8] | outcome [9] | outcome [10] | outcome [11] | Potency [12] | Potency [13] | Potency [14] | Potency [15] | Potency [16] | Potency [17] | max response [18] | max response [19] | max response [20] |
| --- | --- | --- | --- | --- | --- | --- | --- | --- | --- | --- | --- | --- | --- | --- | --- | --- | --- | --- | --- | --- |
| Nc1ncc([N+](=O)[O-])s1 | > 92 µM (inactive) | > 92 µM (inactive) | > 92 µM (inactive) | > 92 µM (inactive) | > 92 µM (inactive) | inactive | inactive | inactive | inactive | inactive | inactive | inactive | inactive | inactive | inactive | inactive | inactive | 0.224% | 7.02% (inactive) | 0.285% (inactive) |
| ClCCOCOCCCl | > 92 µM (inactive) | > 92 µM (inactive) | > 92 µM (inactive) | > 92 µM (inactive) | > 92 µM (inactive) | inactive | inactive | inactive | inactive | inactive | inactive | inactive | inactive | inactive | inactive | inactive | inactive | -19.5% | -0.0658% (inactive) | -12.6% (inactive) |
| OC[P+](CO)(CO)CO | > 92 µM (inactive) | 31.3 µM (inactive) | > 92 µM (inactive) | > 92 µM (inactive) | > 92 µM (inactive) | inactive | inactive | inactive | inactive | inactive | inactive | 25.1 µM (active) | 12.6 µM (active) |  | 20 µM (active) | 7.94 µM (active) | inactive |  | -6.87% (inactive) and -1.39% (inactive) | -17.6% (inactive) and -11.9% (inactive) |
| COC(=O)Nc1cccc(OC(=O)Nc2cccc(C)c2)c1 | > 92 µM (inactive) | > 92 µM (inactive) | > 92 µM (inactive) | > 92 µM (inactive) | > 92 µM (inactive) | inactive | inactive | inactive | inactive | inactive | inactive | inactive | inactive | inactive | inactive | inactive | inactive | 14% | -6.94% (inactive) | -11.1% (inactive) |
| CCOC(=O)C1OC1(C)c1ccccc1 (stereo not drawn) | > 92 µM (inactive) | > 92 µM (inactive) | > 92 µM (inactive) | > 92 µM (inactive) | > 92 µM (inactive) | inactive | inactive | inactive | inactive | inactive | inactive | inactive | inactive | inactive | inactive | inactive | inactive | -8.71% | 4.47% (inactive) | -18.9% (inactive) |
| Cc1cc(-c2ccc(N)c(C)c2)ccc1N | > 92 µM (inactive) | > 92 µM (inactive) | > 92 µM (inactive) | > 92 µM (inactive) | > 92 µM (inactive) | inactive | inactive | inactive | inactive | inactive | inactive | inactive | inactive | inactive | inactive | inactive | inactive | -4.96% and -4.31% | -2.87% (inactive) and -0.886% (inactive) and -6.11% (inactive) | -1.36% (inactive) and 7.56% (inactive) and 13.5% (inactive) |
